Test results from PubChem BioAssay (NCATS).
Records with an inconclusive call do not appear. Activity calls are given as the source filed them. Calls follow the shape of the dose curve; as a rule, active = well fitted inhibition curve with a large enough effect in the signal ratio, with a control signal flat (not every such curve was filed as active); inconclusive = small, poorly fitted or top-dose-only effect, or effect the other way, or a change in a side signal; inactive = no such curve, though single readings can be large or run the other way; the % refers to the signal ratio.

biological target: Peroxisome proliferator-activated receptor delta (Homo sapiens) (UniProt Q03181); assay: qHTS assay for small molecule antagonists of peroxisome proliferator-activated receptor delta signaling (AID 588535); settings: HEK293T PPARd-UAS-bla, beta-lactamase FRET ratio, 18 h; series mostly up to 76.7 µM; activity change, negative = inhibition: at the top concentration
From the text: NIH Chemical Genomics Center [NCGC] U.S. Environmental Protection Agency [EPA] National Institutes of Environmental Health Sciences [NIEHS] National Toxicology Program [NTP] NCGC Assay Overview The Peroxisome proliferator-activated receptors (PPARs) are lipid-activated transcription factors of the nuclear receptor superfamily with three distinct subtypes namely PPAR alpha, PPAR delta (also called PPAR beta) and PPAR gamma. All these subtypes heterodimerizes with Retinoid X receptor (RXR) and have different physiological functions. […] This role of PPAR delta implicates the potential use of its ligands in the treatment of metabolic disorders.
NCGC Assay Protocol Summary Using a beta-lactamase reporter-gene under control Peroxisome Proliferator-Activated Receptor delta (PPAR-delta) response element, a cell-based assay [GeneBLAzer (PPAR-delta-UAS-bla assay developed by Invitrogen] was used to measure PPAR-delta ligands signaling. GeneBLAzer PPAR-delta-UAS-bla HEK293T cells were used with assay medium containing 2% charcoal/dextran FBS. The assay was performed in clear bottom black Greiner 1536-well plates. Library compounds were measured for their ability to inhibit the reporter gene activity. Compounds were screened in a titration series in 1536-well format. The fluorescence intensity (405 nm excitation, 460/530 nm emission) was measured using an EnVision plate reader. […] Concentration-response titration points for each compound were fitted to the Hill equation yielding concentrations of half-maximal inhibition (IC50) and maximal response (efficacy) values. qHTS protocol for PPAR-delta beta-lactamase assay in antagonist mode [Step] [Parameter] [Value] [Description] 1. Reagent; 5 uL; 4000 cells/well 2. Incubation; 37 C for 5 hrs 3. Compounds; 23 nL; 0.59 nM to 92 uM 4. […] Incubation; 37 C for 18 hrs 7. Detection reagent; 1 uL of CCF4-dye 8. Incubation; RT for 2 hrs 9. Detection; Fluorescence; Envision plate reader

Sequence of Peroxisome proliferator-activated receptor delta (Homo sapiens) (Q03181 whole entry, looked up): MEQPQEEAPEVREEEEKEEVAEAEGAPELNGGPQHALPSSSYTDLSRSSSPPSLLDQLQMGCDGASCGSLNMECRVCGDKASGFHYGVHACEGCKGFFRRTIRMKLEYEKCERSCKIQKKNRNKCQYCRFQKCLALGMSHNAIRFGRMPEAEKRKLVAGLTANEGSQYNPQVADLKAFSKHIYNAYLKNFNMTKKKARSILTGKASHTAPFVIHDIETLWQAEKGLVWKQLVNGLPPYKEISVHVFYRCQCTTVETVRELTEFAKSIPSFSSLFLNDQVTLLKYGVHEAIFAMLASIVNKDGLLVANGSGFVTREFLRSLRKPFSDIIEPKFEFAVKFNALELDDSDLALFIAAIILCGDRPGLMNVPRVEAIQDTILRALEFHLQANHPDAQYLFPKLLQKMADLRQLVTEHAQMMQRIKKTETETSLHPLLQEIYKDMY

SMILES	activity change, negative = inhibition	outcome
Cc1ccc(N)cc1C	-12.1% (inactive)	–
CCCCOC(=O)c1ccccc1N	-34.5% (inactive)	–
Cl/C=C/Cl	-17.2% (inactive)	–
CC(C)(C)c1ccccc1O	–	inactive
Cc1cccc(C)c1N	-0.869% (inactive)	–
CC(=O)NNc1ccccc1	-8.85% (inactive)	–
CN(C)C(=O)Cl	-33.9% (inactive)	–
CCC#N	-20% (inactive)	–
ClCC(Cl)Cl	-17.4% (inactive)	–
CCNCC	2.43% (inactive)	–
Cl/C=C/CCl	-0.145% (inactive)	–
O=[N+]([O-])/C=C/c1ccccc1	-4.96% (inactive)	–
COC(=O)Nc1nc2ccccc2[nH]1	-28.4% (inactive)	–
CCOC(=O)CBr	-15.3% (inactive)	–
CCCN(CCC)c1c([N+](=O)[O-])cc(C(F)(F)F)cc1[N+](=O)[O-]	-14.8% (inactive)	–
O=[N+]([O-])c1cccc2c([N+](=O)[O-])cccc12	-24.6% (inactive)	–
ClCCBr	-15.2% (inactive)	–
CC1CC(=O)O1 (stereo not given)	-0.0545% (inactive)	–
COc1ccc(C=O)cc1	-6.94% (inactive)	–
CC(Cl)(Cl)Cl	–	inactive

SMILES	activity change, negative = inhibition	outcome
ClCc1ccccn1	2.53% (inactive)	–
Cc1ccc2c(C)cccc2c1	5.24% (inactive)	–
O=[N+]([O-])c1cc(Cl)c(Cl)cc1Cl	2.29% (inactive)	–
CN(C)c1ccc(N=Nc2ccccc2)cc1	-29.1% (inactive)	–
O=[N+]([O-])c1cc(Cl)c(Cl)c(Cl)c1	-6.2% (inactive)	–
COC(=O)c1ccccc1N	-30.1% (inactive)	–
Cc1ccc(N)cc1N	–	inactive
Clc1ccccc1	-15.5% (inactive)	–
COc1cc(-c2ccc(N)c(OC)c2)ccc1N	–	inactive
CCC(Cl)[N+](=O)[O-] (stereo not given)	-16.2% (inactive)	–
CC(C)CC(C)N (stereo not given)	-13% (inactive)	–
C=CC(=O)OCC(CC)CCCC (stereo not given)	–	inactive
Oc1ccc(Cl)c(Cl)c1	-18.4% (inactive)	–
CCN(N=O)C(N)=O	-16% (inactive)	–
c1ccc(N=NNc2ccccc2)cc1	–	inactive
CCCCOC(C)=O	-22.3% (inactive)	–
c1ccc(P(c2ccccc2)c2ccccc2)cc1	10.6% (inactive)	–
OC[P+](CO)(CO)CO	-16.8% (inactive)	–
Nc1c(Cl)cc([N+](=O)[O-])cc1Cl	–	inactive
CC(C)[N+](=O)[O-]	-14% (inactive)	–
